Screening results (PubChem BioAssay)
CHT allo act – allosteric activators of human choline transporter CHT | CHT-expressing cells, membrane potential dye, choline EC20; hits give high values; LV-AA mutant CHT in HEK293 cells | actives 0.49% (n = 310,000) | B-score at 10 µM | AID 488977;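 active = initial fluorescence not abnormally high and integrated response B-score, plate-corrected, over 3 SD above library mean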
Kir21 block – Kir2.1 (mouse) channel inhibition | HEK293-Kir2.1, FluxOR thallium flux fluorescence; hits give low values | B-score at 10 µM | P35561 | actives 0.85% (n = 310,000) | AID 1672;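 active = fluorescence ratio B-score at or below minus 3 SD of library scores, with starting-brightness B-score within 2 SD, cut at about -4.2 in these data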;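 note: channel flux triggered by added potassium and thallium sulfate stimulus; B-score of peak minus minimum fluorescence over baseline after thallium stimulus; more negative B-score means stronger Kir2.1 block with less thallium influx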
Target sequence (P35561 whole entry, looked up): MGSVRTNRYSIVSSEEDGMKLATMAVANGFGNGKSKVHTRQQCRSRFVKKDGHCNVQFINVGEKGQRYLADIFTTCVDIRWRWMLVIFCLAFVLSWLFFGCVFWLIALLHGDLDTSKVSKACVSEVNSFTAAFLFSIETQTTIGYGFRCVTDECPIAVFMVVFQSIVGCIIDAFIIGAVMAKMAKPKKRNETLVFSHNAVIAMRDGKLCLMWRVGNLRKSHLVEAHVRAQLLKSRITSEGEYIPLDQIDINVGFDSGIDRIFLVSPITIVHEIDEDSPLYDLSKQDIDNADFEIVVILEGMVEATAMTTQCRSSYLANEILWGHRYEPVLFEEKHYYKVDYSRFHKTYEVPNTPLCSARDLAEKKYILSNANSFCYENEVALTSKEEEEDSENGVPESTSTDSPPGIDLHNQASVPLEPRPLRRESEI
TAG inh – inhibitors of triacylglycerol accumulation. actives 0.66% (n = 230,000). AID 651582. H9c2 cells, Nile Red lipid (TAG) fluorescence; cells loaded with 200 µM oleic acid. inhibition, % at 12.5 µM;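 active = pattern-corrected inhibition of lipid staining of at least 50% with the nuclear-stain viability signal not falling by more than 50%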;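 note: 0% = DMSO wells and 100% = triacsin C control wells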
CHT block – human CHT choline transport inhibition. Q9GZV3. CHT-expressing cells, membrane potential dye, choline response; hits give low values. B-score at 10 µM. actives 0.86% (n = 310,000). AID 488975;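 active = B-score over 3 SD under the library average, and starting fluorescence ratio not unusually high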;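 note: choline stimulus applied at its EC90 after an EC20 pre-addition; B-score computed on integrated fluorescence ratio after choline addition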
The depositor's hits bear a star; i = inactive; nt = no result given. Rows were chosen to be rich in hits. Some 2% of all compounds tested hit in one or more screens of this group.

SMILES	CHT allo act	Kir21 block	TAG inh	CHT block
CC1(C(=O)NS(=O)(=O)c2cccs2)CCN1C(=O)c1cccc(F)c1 (stereo unspecified)	nt	nt	3	nt
O=C(COc1cccc2ccccc12)Nc1ccc(Cl)cc1C(=O)O	i	0.51	-8	-7.3*
Cc1occc1C(=O)N(C)CC1CCCN(CCc2ccc(Cl)cc2)C1 (stereo unspecified)	nt	nt	-5	nt
CC1CC(C)CN(CCOc2ccccc2-c2ccccc2)C1 (stereo unspecified)	i	-6.3*	nt	i
CCN(Cc1ccc(OC)c(F)c1)C(=O)/C=C/c1ccc(S(=O)(=O)N2CCOCC2)cc1	nt	nt	-1	nt
CN(C)c1ccc(C(=O)c2ccc(N(C)C)c3ccccc23)cc1	10*	-0.01	-2	i
CC(C)(C)c1ccc(C(=O)NC(=O)COC(=O)CCS(=O)(=O)c2ccccc2)cc1	nt	nt	-1	nt
COc1ccc(C2N(C(=O)CN3CCCC3)CCCN2S(=O)(=O)c2ccccc2)cc1 (stereo unspecified)	i	-0.12	nt	i
CC(C)Cc1nc2oc3c(NCC(C)O)ncnc3c2c2c1CCCC2 (stereo unspecified)	i	0	7	-7.6*
COc1ccc(CNC(=O)c2ccc3c(c2)N(C)C(=O)CS3=O)cc1 (stereo unspecified)	i	0.48	-19	i
CC1Cc2ccccc2N1C(=O)CSc1ncccn1 (stereo unspecified)	i	-0.38	-13	i
CNC(=O)c1cc(S(=O)(=O)N2CC(C)OC(C)C2)ccc1N1CCCCC1 (stereo unspecified)	nt	-0.08	4	nt
OC(COCc1ccc(Cl)cc1)CN1CCN(CC(O)COCc2ccc(Cl)cc2)CC1 (stereo unspecified)	i	-4.9*	-17	i
Nc1ccccc1Sc1ccc(C(=O)c2ccccc2C(=O)O)cc1[N+](=O)[O-]	i	0.66	-15	i
COc1ccc(S(=O)(=O)Nc2ccc3c(c2)C(=O)N([C@@H](C)CO)C[C@H](C)[C@H](CN(C)CC2CC2)O3)cc1	nt	nt	0	nt
CCCC(=O)O[C@]1(C(=O)COC(C)=O)CC[C@H]2[C@@H]3C[C@H](F)C4=CC(=O)C=C[C@]4(C)[C@@]3(F)[C@@H](O)C[C@@]21C	i	-1	32	-5*
Cc1cc(C)c(C)c(OCCOCCNCc2ccccc2)c1	i	-9.1*	nt	i
C/C(=N\Nc1nc2ccccc2nc1C)c1ccccc1O	i	1.1	52*	i
CCCCn1c(CCC)nc([N+](=O)[O-])c1Sc1ccc(Cl)cn1	i	-4.8*	-24	i
Cc1ccccc1COC(=O)c1cc([N+](=O)[O-])ccc1N1CCOCC1	i	0.63	-13	i
O=C(CC(Nc1ccccc1)c1ccc(F)cc1)c1ccccc1 (stereo unspecified)	i	-5.5*	nt	i
Cn1c(=O)[nH]c2c(c1=O)CCO2	nt	nt	7	nt
C/C(=N\Nc1nc2ccccc2s1)c1cccs1	i	1.2	nt	i
O=c1cc(N2CCOCC2)[nH]c(=O)n1C1CCCCC1	i	0.73	-1	i
Cc1ccc(C(=O)NNC(=O)c2ccncc2)cc1S(=O)(=O)N1CCOCC1	i	-0.44	-14	i
SMILES	CHT allo act	Kir21 block	TAG inh	CHT block
COc1ccc(C(=O)c2ccc(OC)c(N)c2)cc1N	12*	-0.41	nt	i
O=C(CSc1ccc(Cl)cc1)N1N=CCC1c1ccccc1 (stereo unspecified)	i	-6.1*	4	i
CCc1noc(C)c1C(=O)N1CCCC(N2CCN(c3ccccc3F)CC2)C1 (stereo unspecified)	i	0.72	-4	i
COC(=O)c1sc(N2C(=O)C(O)=C(C(=O)c3ccc(C)o3)C2c2cccs2)nc1C (stereo unspecified)	i	0.66	-9	-5.8*
COC(=O)c1cc(=O)nc2sccn12	i	-0.45	-8	i
CCCCCCCNC(=O)C1(CC2CC(c3ccc(Cl)cc3)=NO2)CCNCC1 (stereo unspecified)	i	-10*	144	i
COc1ccc(S(=O)(=O)NC(=O)C2(C)CCN2C(=O)Cc2cccc3ccccc23)cc1 (stereo unspecified)	nt	nt	2	nt
COc1ccc(CCNC(=O)C2(c3ccccc3)CC2)cc1	i	-4.6*	-7	i
O=C1c2cccc(O)c2C(=O)c2c(O)cccc21	i	0.69	nt	i
CN(C)C1=NC[C@H](Cc2ccccc2)N1CC1CCC(C(C)(C)C)CC1 (stereo partly specified)	15*	-2	-12	i
Cc1ccc(NC(=O)CN2CCN(Cc3ccccc3)CC2)cc1Cl	i	-1.9	14	i
NC(=O)C1=C[C@H](c2ccc(C(F)(F)F)cc2)C[C@H](OCc2ccc(CO)cc2)O1	i	-4.8*	-48	i
N#C/C(=C\c1c(N2CCC(C(N)=O)CC2)nc2ccccn2c1=O)C(=O)NC1CCCCC1	i	-0.95	nt	i
COc1ccc(CCNC(=O)COc2cccc3c2OC(C)(C)C3)cc1OC	i	-5.8*	-15	i
O=C(Cc1cccs1)NCCS(=O)(=O)N1CCN(c2cccc(Cl)c2)CC1	i	0	-1	i
CC1(C)Cc2cccc(OCC(=O)OCC(=O)NCc3ccccc3)c2O1	i	-4.3*	3	i
CCn1nnnc1SCC(=O)N1N=C(c2cccs2)CC1c1cccs1 (stereo unspecified)	nt	nt	-11	nt
CCN(CC(=O)N1CCC(C(N)=O)CC1)S(=O)(=O)c1ccc(Cl)cc1	i	1	4	i
CCOC(=O)N1CCN(C(=O)c2ccc3c(c2)N(Cc2ccc(F)cc2)CCS3)CC1	i	-1.6	-50	-5.2*
CN(CCO)C(=O)C(c1ccccc1)c1ccccc1	i	2	1	i
CN1CCN(c2nc(-c3ccccc3)c3cc(Cl)ccc3n2)CC1	i	-9.6*	13	i
CC1CCCCC1NCC#CCOc1ccc(Cl)cc1 (stereo unspecified)	i	-5*	11	i
CCOc1ccc(CCNC(=O)CCOc2cc(C)ccc2C)cc1OCC	i	-5.1*	nt	i
Cc1ccc(OCCNCc2ccccc2)c(C)c1	i	-4.6*	-15	i
Cc1ccc[n+](CC(=O)Nc2ccc([N+](=O)[O-])cc2Cl)c1	i	0.74	-16	i
SMILES	CHT allo act	Kir21 block	TAG inh	CHT block
O=C1CC2(CCN(C(=O)c3ccc(Cl)cc3)CC2)Oc2ccccc21	i	0.9	11	i
OC1(c2ccccc2)CCN(Cc2ccccc2)CC1	i	-7.6*	12	i
Cc1ccnc(SCc2cc(=O)c(OC(=O)c3cccs3)co2)n1	i	1.5	19	i
COc1ccccc1OCC(=O)NCCSCc1ccc(Cl)cc1	i	-4.7*	nt	i
CC(N)c1csc(Nc2nccc(C(F)(F)F)n2)n1 (stereo unspecified)	nt	nt	-1	nt
COc1ccc(CNC(=O)CSCc2cnn(-c3ccccc3)c2-n2cccc2)cc1	i	-4.9*	5	i
CCCCCn1c(NCc2ccco2)nc2ccccc21	i	-4.5*	0	i
Cc1cccc(C(=O)OCC(=O)c2cccc(Br)c2)c1O	i	1.2	nt	i
CC(C)CN(C(=O)CCNC(=O)c1ccccc1Cl)C1CCS(=O)(=O)C1 (stereo unspecified)	nt	nt	-6	nt
CC(CCc1ccccc1)NC(=O)CN(C)Cc1ccc(F)cc1 (stereo unspecified)	i	-4.5*	nt	i
CCCC1=NN2C(=N)/C(=C\c3cc(C)n(Cc4ccccc4)c3C)C(=O)N=C2S1	i	1.4	3	i
CC1(C)Cc2c(sc3c2C(=O)N(c2ccccc2)C2=NCCN23)CS1	i	-0.34	2	i
Cc1cccc(CCN2C(N(C)C)=NC[C@@H]2Cc2ccccc2)c1	nt	nt	9	nt
